Screening data from PubChem.
Shown are actives, neighbours in structure and some others; about 7.8% of the full set was active somewhere.
Vaccinia mCherry = qHTS for Stage-Specific Inhibitors of Vaccinia Orthopoxvirus: mCherry Reporter Primary qHTS; Potency, µM (doses to about 36.5 µM), most hits filed as inhibitors; actives 0.63% (n = 310,000); AID 720579, 2013; Vaccinia virus mCherry reporter infection, fluorescence; calls by dose curve; tested in A549 cells; note: nearly all actives have a fitted effect of over 35% in size
HCMV antiviral = qHTS Assay for inhibitors of the human cytomegalovirus (HCMV) | HFF cells, HCMV-luciferase reporter, 72 h; active compounds read low | activity change, negative = inhibition, % at 57.5 µM | actives 4.5% (n = 410,000); in the data active = activity change below about -60%; inconclusive = no clear call, values can overlap the other calls; inactive = above about -39%
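Inhibition of viral replication was scored as loss of reporter luminescence in HFFs infected with HCMV-luciferase (MOI 1 PFU/cell) for 72 h; compounds tested at 2 doses, normalized to buffer and Salinomycin controls.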
HCV inhibitor = qHTS Assay for Inhibitors of Hepatitis C Virus (HCV); Huh7.5.1 HCVcc-Cre infection, luciferase reporter, 44 h; Potency, µM (doses to about 41.8 µM), hits mostly inhibitors; actives 3.4% (n = 340,000); active = well fitted inhibition curve with a large enough effect; inconclusive = small, poorly fitted or top-dose-only effect, or another doubt; inactive = no such curve, though single readings can be large or run the other way
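HCVcc-Cre virus at an moi near 0.5 was added right after compound to cells cultured 4 h from seeding (1,000 cells/well). Luciferase activity was determined 44 h later, 15 min after substrate addition at RT.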
LASV entry inh = qHTS for Inhibitors of binding or entry into cells for Lassa Virus; Lassa virus pseudotype entry inhibition, cell reporter; actives 1.2% (n = 300,000); Potency, µM (series often up to 37.9 µM), actives largely listed as inhibitors; calls by dose curve; tested in HEK293 cells; note: nearly all actives have a fitted effect of over 50% in size
VACV Venus inh = qHTS for Stage-Specific Inhibitors of Vaccinia Orthopoxvirus: Venus Reporter Primary qHTS; actives 0.46% (n = 330,000); Vaccinia virus Venus reporter expression, fluorescence; AID 720580, 2013; Potency, µM (series often up to 36.5 µM), actives largely listed as inhibitors; calls by dose curve; tested in A549 cells; note: nearly all actives have a fitted effect of over 30% in size
Marburg entry inh = qHTS for inhibitors of binding or entry into cells for Marburg Virus | Potency, µM (series often up to 37.8 µM), hits mostly inhibitors | Marburg virus pseudotyped entry inhibition, cell reporter | AID 540276, 2011 | actives 1.8% (n = 300,000); calls by dose curve; tested in HEK293 cells
Large screens that a line does not name were inactive.

CN1CCN(C(CNC(=O)C(=O)Nc2ccccc2C#N)c2ccc3c(c2)OCO3)CC1 (stereo not drawn)	none (no result: HCV inhibitor, Marburg entry inh)
COc1ccc(Nc2c(CCc3ccccc3)nc3nc(C)cc(C)n23)cc1	none (no result: HCV inhibitor, LASV entry inh, Marburg entry inh)
COc1nc(-c2ccccc2)ncc1S(=O)(=O)c1ccccc1	HCV inhibitor inconclusive (no result: Vaccinia mCherry, VACV Venus inh)
COc1ccc(Cn2ccc3nc(C)c(C(=O)Nc4ccc(OC)c(OC)c4)cc3c2=O)cc1	none (no result: HCV inhibitor, Marburg entry inh)
Cc1ccc(C)c(N(C(=O)CNC(=O)c2ccco2)C(C(=O)NCC2CCCO2)c2ccccc2)c1 (stereo not drawn)	HCMV antiviral inconclusive
CCOC(=O)C1=C(C)NC(=O)NC1c1ccc2c(c1)OCO2 (stereo not drawn)	none
FC(F)(F)c1cccc(-c2n[nH]c3ccnc(-c4ccsc4)c23)c1	HCMV antiviral -60 (no result: Vaccinia mCherry, HCV inhibitor, LASV entry inh, VACV Venus inh, Marburg entry inh)
CCn1cc(C(=O)NCCN(C)C)c(=O)c2cc(F)c(N3CCN(C)CC3)cc21	Marburg entry inh 11.2µM
Cc1ccc(N(CC(=O)Nc2cccc(Cl)c2C)S(=O)(=O)c2c(C)noc2C)cc1	none (no result: HCV inhibitor)
CCc1ccc2c(c1)NC(=O)C2(C)Cc1ccccc1OC (stereo not drawn)	HCMV antiviral -71.1 (no result: HCV inhibitor, LASV entry inh, Marburg entry inh)
Cc1ccc(S(=O)(=O)c2nnn3c2nc(Nc2ccc(C(C)C)cc2)c2sccc23)cc1C	LASV entry inh inconclusive, VACV Venus inh inconclusive (no result: HCV inhibitor, Marburg entry inh)
CC1=CC(=O)c2ccccc2C1=O	HCMV antiviral inconclusive
CSc1cnc2c(=O)n(C)c(=O)[nH]c2n1	none
C=CCn1c(SCC(=O)NCC)nnc1-c1cc2c(s1)CCC(CC)C2 (stereo not drawn)	HCMV antiviral -67.9, HCV inhibitor inconclusive
Cc1cccc(OCCNC(=S)NC(=O)c2cncc(Br)c2)c1	none
O=C(Nc1nc(-c2ccco2)c(-c2ccco2)s1)c1c(F)cccc1Cl	HCV inhibitor 14.1µM (no result: Vaccinia mCherry, LASV entry inh, VACV Venus inh, Marburg entry inh)
CC(C)C(=O)N1CCN(c2ccc(NC(=O)c3ccc4c(c3)OCCO4)cc2)CC1	none
CC(NC1CCN(Cc2ccccc2)CC1)c1ccc(F)cc1 (stereo not drawn)	HCV inhibitor inconclusive, LASV entry inh inconclusive, Marburg entry inh inconclusive
CCCNCc1cc(OC)c(OCc2ccccc2)cc1Br	HCV inhibitor inconclusive, Marburg entry inh 11.2µM
COc1c(C)cccc1C(=O)Nc1ccc(N2CCN(C(=O)c3ccccc3C)CC2)cc1	HCV inhibitor 7.94µM, LASV entry inh inconclusive, Marburg entry inh inconclusive
CC(=O)N1CCN(c2ccc(NC(=O)c3ccc4c(c3)OCO4)cc2)CC1	none
COCCCNc1cc(C)nc2ccccc12	none
Cc1ccccc1Cn1cc(S(=O)(=O)c2ccc(C(C)C)cc2)c(=O)c2cc3c(cc21)OCO3	HCV inhibitor 10µM
Cc1ccc(-n2nc3ccc(N)cc3n2)cc1	HCV inhibitor inconclusive, LASV entry inh 11µM, Marburg entry inh inconclusive
Cc1nc(SCc2nc3ccccc3[nH]2)c2oc3ccccc3c2n1	HCV inhibitor 25µM, Marburg entry inh inconclusive (no result: Vaccinia mCherry)
COC(=O)C1(C(=O)OC)Cc2conc2[C@H]1c1ccccc1	none (no result: Vaccinia mCherry, HCMV antiviral, HCV inhibitor, LASV entry inh, VACV Venus inh)
COc1cc(CNC(C)(C)CO)ccc1OCC(=O)Nc1ccc(Br)cc1	HCV inhibitor 12.6µM, Marburg entry inh inconclusive (no result: Vaccinia mCherry, VACV Venus inh)
Cc1cccc(CNc2ncncc2-c2cccc(C#N)c2)c1	none (no result: HCMV antiviral, HCV inhibitor, LASV entry inh, Marburg entry inh)
Cc1nn2c(N3CCN(C)CC3)cc(C(C)(C)C)nc2c1-c1ccccc1	HCMV antiviral -66.9, HCV inhibitor inconclusive, LASV entry inh inconclusive, Marburg entry inh 10µM
S=C(Nc1ccccc1Cl)NC1CCN(Cc2ccccc2)CC1	HCV inhibitor inconclusive, Marburg entry inh inconclusive
O=S(=O)(c1ccc(N=C2NN=C(c3cc(F)ccc3F)CS2)cc1)N1CCOCC1	Vaccinia mCherry inconclusive, HCMV antiviral -99, HCV inhibitor 22µM, LASV entry inh 13µM, Marburg entry inh 5µM
CCOc1cc(/C=C(/C#N)C(=O)Nc2ccc(O)cc2)cc(Br)c1O	Vaccinia mCherry inconclusive, HCMV antiviral -60.7, LASV entry inh inconclusive, Marburg entry inh inconclusive
Cc1ccc2c(Sc3ccccc3)c(C(=O)NCc3ccccc3F)[nH]c2c1	none (no result: HCV inhibitor)
C=C(C)CNC(=S)NN=C1c2ccccc2-c2ccccc21	HCV inhibitor 11.2µM, LASV entry inh inconclusive, Marburg entry inh inconclusive (no result: HCMV antiviral)
O=C(/C=C\c1ccco1)Nc1cc([N+](=O)[O-])ccc1F	Vaccinia mCherry inconclusive, HCMV antiviral -87, LASV entry inh inconclusive, VACV Venus inh inconclusive, Marburg entry inh inconclusive
CC(C)CC(=O)N1CCN(S(=O)(=O)c2ccc3ccccc3c2)CC1	HCMV antiviral -88, HCV inhibitor inconclusive (no result: Vaccinia mCherry, VACV Venus inh)
Cc1ccc(N(C(=O)CNC(=O)c2ccco2)C(C(=O)NC2CCCC2)c2ccncc2)cc1C (stereo not drawn)	HCMV antiviral -67 (no result: LASV entry inh)
CCOC(=O)N1CCN(c2ncnc3scc(-c4ccccc4)c23)CC1	HCV inhibitor 8.91µM, Marburg entry inh inconclusive
O=C(Nc1ccncc1)c1c(F)c(F)c(F)c(F)c1F	Vaccinia mCherry 6.3µM, VACV Venus inh inconclusive
Cc1ccc(C2(C)CC(C)(C)N(C(=O)CSc3nnc(C)s3)c3ccccc32)cc1 (stereo not drawn)	HCV inhibitor inconclusive, LASV entry inh 7.9µM, Marburg entry inh inconclusive
N#C/C(=N\Nc1cccc([N+](=O)[O-])c1)C(=O)c1ccc(Br)cc1	Vaccinia mCherry 1.8µM, HCMV antiviral -101, HCV inhibitor 10µM, VACV Venus inh inconclusive, Marburg entry inh inconclusive (no result: LASV entry inh)
COc1ccc(C2=Nn3c(nnc3-c3ccccc3Cl)SC2)cc1OC1CCCC1	HCMV antiviral -93.7 (no result: Vaccinia mCherry, HCV inhibitor, LASV entry inh, VACV Venus inh, Marburg entry inh)
CC(=O)OCCC(C)CCC=C(C)C (stereo not drawn)	none (no result: HCMV antiviral, HCV inhibitor, LASV entry inh, Marburg entry inh)
